Results from PubChem BioAssay (Tox21).
Inconclusive results are not listed. Calls of active or inactive are those of the source. The call rests on the fitted dose curve; in most records, active means well fitted cell-killing curve with a large enough effect in the repeat runs; inconclusive means weak or mixed curves, or effect the other way; inactive means no such curve, though single readings can be large or run the other way.

assay: qHTS assay to identify small molecule agonists of the farnesoid-X-receptor (FXR) signaling pathway - cell viability counter screen (AID 743218); conditions: FXR-bla HEK293T viability, CellTiter-Glo luminescence, 16 h; series mostly up to 62.6 µM; viability change, negative = cytotoxic: at the top concentration; further: nearly all actives have a fitted effect of over 45% in size
Excerpt: U.S. Tox21 Program National Center for Advancing Translational Sciences [NCATS] NIH Chemical Genomics Center [NCGC] U.S. Environmental Protection Agency [EPA] National Institutes of Environmental Health Sciences [NIEHS] National Toxicology Program [NTP] U.S. Food and Drug Administration [FDA] Tox21 Assay Overview: The farnesoid-X-receptor (FXR), a nuclear hormone receptor, is highly expressed in liver, intestine, kidney and adrenal cortex. Natural ligands of FXR are the bile acids (Cholic acid, Chenodeoxy cholic acid etc). FXR is an important regulator of diverse metabolic pathways, including the bile acid homeostasis, lipid and glucose metabolisms. FXR regulates the expression of target genes by binding either as a monomer or as a heterodimer with the retinoid X receptor (RXR). Numerous studies have reported that FXR exerts protective function during cholestasis, diabetes, liver regeneration, and cancer. To identify compounds that activate FXR signaling, GeneBLAzer FXR-UAS-bla HEK 293T cell line (Invitrogen, Carlsbad, CA) containing a beta-lactamase reporter gene under the control of a UAS response element was used to screen the Tox21 10K compound library. The cytotoxicity of the Tox21 compound library against the FXR-bla cell line was tested in parallel by measuring the cell viability using CellTiter-Glo assay in the same wells.
Tox21 Assay Protocol Summary: FXR-bla cells were dispensed at 5000 cells/5uL/well in 1536-well black wall/clear bottom plates using a Multidrop Combi (Thermo Fisher Scientific, Waltham, MA) dispenser. After the assay plates were incubated at 37 C and 5% CO2 for 5 h, 23 nL of compounds dissolved in DMSO, positive controls or DMSO only was transferred to the assay plate by a Pintool station (Kalypsys, San Diego, CA). The assay plates were incubated at 37C for 16 h. After 1 uL of LiveBLAzerTM B/G FRET substrate was added using a Bioraptr Flying Reagent Dispenser (FRD) workstation (Beckman Coulter, Indianapolis, IN), the plates were incubated at room temperature for 2 h, and fluorescence intensity was measured by an Envision plate reader (PerkinElmer, Shelton, CT). For cell viability readout that measures cytotoxicity, 4uL/well of CellTiter-Glo reagent was added into the assay plates using a Bioraptr FRD. After 30 min incubation at room temperature, the luminescence intensity in the plates was measured using a ViewLux plate reader (PerkinElmer).
On the % scale 0 is the no-effect control and ±100 the full control effect.

Row | SMILES | viability change, negative = cytotoxic
1 | CCC(C)(C)C1CCC(=O)CC1 | 21.1% (inactive)
2 | CN[C@@H]1[C@@H](O)[C@@H](O[C@@H]2[C@H](O)[C@H](O[C@H]3OC(CN)=CC[C@H]3N)[C@@H](N)C[C@H]2N)OCC1(C)O (stereo not given in full) | -11.9% (inactive)
3 | NS(=O)(=O)c1ccccc1OC(F)(F)F | 25% (inactive)
4 | CC(=O)Nc1ccc(C)cc1 | 4.65% (inactive)
5 | CC1=NN(c2ccc(S(=O)(=O)O)cc2)C(=O)C1N=Nc1ccccc1 (stereo not given) | -18.4% (inactive)
6 | CCCCCC1Nc2cc(C(F)(F)F)c(S(N)(=O)=O)cc2S(=O)(=O)N1 (stereo not given) | -3.26% (inactive)
7 | CC(C)COC(=O)CC(C(=O)OCC(C)C)S(=O)(=O)O (stereo not given) | -26.6% (inactive)
8 | CCN(Cc1cccc(S(=O)(=O)O)c1)c1ccccc1 | 0.644% (inactive)
9 | CCCCCCCCCCCCOC(C)=O | 2.19% (inactive)
10 | O=[Si]=O | 3.05% (inactive)
11 | O=C(Nc1cccc(C2=NCCN2)c1)Nc1cccc(C2=NCCN2)c1 | -19.8% [at 29.1 µM] (inactive)
12 | O=C(COCCOCCOCC(=O)Nc1c(I)cc(I)c(C(=O)O)c1I)Nc1c(I)cc(I)c(C(=O)O)c1I | -8.7% (inactive)
13 | O=C(O)CCNC(=O)c1ccccc1 | -3.86% (inactive)
14 | COc1ccc(OC)c(NC(=O)CC(C)=O)c1 | 48.5% (inactive)
15 | NC(=O)C1(N2CCCCC2)CCN(CCCC(=O)c2ccc(F)cc2)CC1 | -2.37% (inactive)
16 | CCCCOC(=O)C(=O)OCCCC | 3.38% (inactive)
17 | O=S1(=O)CCCC1 | -0.514% [at 81.1 µM] (inactive)
18 | O=c1cc(O)c(Cl)c[nH]1 | 3.84% (inactive)
19 | CO/N=C(/C(=O)N[C@@H]1C(=O)N2C(C(=O)O)=C(Cn3nnc(C)n3)CS[C@H]12)c1csc(N)n1 | 1.61% (inactive)
20 | CNC(=O)NC | 4.12% [at 81.1 µM] (inactive)

Row | SMILES | viability change, negative = cytotoxic
21 | BrC/C=C/CBr | -0.558% [at 29.1 µM] (inactive)
22 | CCC(CO)CO | -17.8% (inactive)
23 | CC(C)=CC(C)(C)C | -6.75% (inactive)
24 | C1CCN2C[C@@H]3C[C@@H](CN4CCCC[C@@H]34)[C@H]2C1 | 0.345% (inactive)
25 | FC(F)(F)/C(=N\OCC1OCCO1)c1ccc(Cl)cc1 | 14.2% (inactive)
26 | CCC(=O)c1ccc(O)cc1 | 0.739% (inactive)
27 | CC(C)(C)NCCO | 8.31% (inactive)
28 | COC(/C=C(\C)CCC=C(C)C)OC | 40.9% (inactive)
29 | Cc1ccc2c(c1)c1c3n2CCNC3CCC1 (stereo not given) | -26.2% (inactive)
30 | CCN1CN(CC)CN(CC)C1 | -7.01% (inactive)
31 | c1ccc(CNc2ncnc3nc[nH]c23)cc1 | -3.42% (inactive)
32 | O=C(c1ccc2c(c1)C(=O)OC2=O)c1ccc2c(c1)C(=O)OC2=O | -11.3% (inactive)
33 | CC(=O)OCCCc1ccccc1 | 11.7% (inactive)
34 | CC(C)CCC(=O)CCC(C)C | 0.351% (inactive)
35 | CCCCCC(=O)OCC | -1.12% (inactive)
36 | Nc1ccc(C(=O)OCC(O)CO)cc1 (stereo not given) | 15.3% (inactive)
37 | CCCCCCCCCCCCCCCCI | -11.5% [at 29.1 µM] (inactive)
38 | NC(=O)NNC(N)=O | 11.7% (inactive)
39 | Cc1c(C(C)C)c(=O)n(-c2ccccc2)n1C | 3.24% (inactive)
40 | CCOC(=O)C(=O)c1csc(NC=O)n1 | 10.1% (inactive)
